The supplement of paper PMC10849652
Targets with a hit are over-represented here; the source holds about 7,900 in all. About 0.6% of all pairs of compound and target were hits.

Key:
Experiment in all cases: log2 fold change, soluble protein after heating vs DMSO (PISA); higher = thermal stabilisation; K562 cells, 10 uM, 30 min; active = over 0.2 and 3.5 SD of the protein, either way, in both replicates (recomputed)
[1] = compound: CC[C@H](C)[C@@H](C(=O)N[C@@H]([C@@H](C)O)C(=O)N[C@@H](CC(C)C)C(=O)[C@]1(CO1)C)NC(=O)[C@H]([C@@H](C)CC)N(C)C(=O)C [epoxomicin]
Procedure, shortened: (§1)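 Values are thermal stability changes relative to control samples and are taken from duplicates. They are stated as log2 fold changes. Before quantification by TMTpro 16plex LC-MS/MS with equalised channel sums, K562 cells at 2×10^6 cells/mL were treated with 10 μM compound for 30 min, heated in aliquots for 3 min across 48°C-58°C, pooled, extracted in PBS with 0.5% NP-40 at 4°C, and centrifuged at 21,000xg for 90 min to give the soluble supernatant.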

[2] = compound: CN(C)CC(=O)Nc1ccc2[nH]c(=O)c3ccccc3c2c1
Procedure, shortened: as §1

[3] = compound: CN1CCN(c2nc(C3=C(c4c[nH]c5ccccc45)C(=O)NC3=O)c3ccccc3n2)CC1 [sotrastaurin]
Procedure, shortened: as §1

[4] = compound: CNC(=O)c1ccc(Nc2ncc(C(F)(F)F)c(NCc3nccnc3N(C)S(C)(=O)=O)n2)cc1 [defactinib]
Procedure, shortened: as §1

[5] = compound: COC(=O)[C@H](CCSC)NC(=O)C1=C(C=C(C=C1)NC[C@H](CS)N)C2=CC=CC=C2
Procedure, shortened: as §1

[6] = compound: CN(CCOC1=CC=C(C=C1)C[C@H]2C(=O)NC(=O)S2)C3=CC=CC=N3 (racemic) [rosiglitazone]
Procedure, shortened: as §1

[7] = compound: CN1C2=C(C3=C1C(=O)N(N=C3)CC4=CC(=CC=C4)N)SC(=C2)S(=O)C
Procedure, shortened: as §1

[8] = compound: CN1CCN(CCOc2cc(OC3CCOCC3)c3c(Nc4c(Cl)ccc5c4OCO5)ncnc3c2)CC1 [saracatinib]
Procedure, shortened: as §1

[9] = compound: CN1CCc2c(c3ccccc3n2Cc2ccc(C(=O)NO)cc2)C1 [Tubastatin A]
Procedure, shortened: as §1

[10] = compound: CNc1nc(-c2ccc3c(N)n[nH]c3c2)cc(N2C[C@@H](C(=O)NC3CCCCC3)CC[C@H]2C)n1
Procedure, shortened: as §1

[11] = compound: CC[C@@H]1C(=O)N(C)c2cnc(Nc3ccc(C(=O)N[C@H]4CC[C@H](N5CCN(CC6CC6)CC5)CC4)cc3OC)nc2N1C(C)C [volasertib]
Procedure, shortened: as §1

[12] = compound: CCn1c(C(=O)N(C2CC2)C2CC2)cc2c3c(ncn3C)c(Nc3cc(C)n(C)n3)nc21
Procedure, shortened: as §1

[13] = compound: CCn1cc(-c2ccnc3[nH]c(-c4cccc(CN(C)C)c4)cc23)c(-c2ccc(NC(=O)N(C)C)cc2)n1
Procedure, shortened: as §1

[14] = compound: CN1CCC(CNc2ccc3ncc(-c4cccc(OC(F)(F)F)c4)n3n2)CC1
Procedure, shortened: as §1

[15] = compound: CN1CC[C@H](c2c(O)cc(O)c3c(=O)cc(-c4ccccc4Cl)oc23)[C@H](O)C1 [alvocidib]
Procedure, shortened: as §1

[16] = compound: CNC(=O)C1=CC=CC=C1NC2=NC(=NC=C2Cl)NC3=C(C=C(C=C3)N4CCOCC4)OC
Procedure, shortened: as §1

[17] = compound: CC[C@H](C)N1C=C(C2=C(C=C(C=C21)C3=CN=C(C=C3)N4CCNCC4)C(=O)NCC5=C(C=C(NC5=O)C)C)C
Procedure, shortened: as §1

Measured: log2 fold change

LSR (UniProt M0QZL9)
inactive: [1] 0.076 | [2] -0.125 | [3] 0.042 | [4] 0.065 | [5] -0.249

MFAP3 (UniProt P55082)
Sequence of UniProt P55082 (P55082 whole entry, looked up): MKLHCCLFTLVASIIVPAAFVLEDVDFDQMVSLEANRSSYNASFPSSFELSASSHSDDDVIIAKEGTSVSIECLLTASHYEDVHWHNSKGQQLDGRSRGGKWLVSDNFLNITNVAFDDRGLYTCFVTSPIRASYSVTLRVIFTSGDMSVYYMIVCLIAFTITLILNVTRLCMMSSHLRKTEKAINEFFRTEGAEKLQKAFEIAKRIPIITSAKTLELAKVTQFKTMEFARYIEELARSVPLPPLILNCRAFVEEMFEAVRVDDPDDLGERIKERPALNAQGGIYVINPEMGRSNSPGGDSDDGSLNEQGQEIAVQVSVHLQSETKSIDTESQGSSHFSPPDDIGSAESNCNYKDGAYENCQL
inactive: [1] -0.054 | [2] -0.118 | [6] 0.046 | [7] -0.008 | [8] 0.088 | [3] 0.019 | [9] 0.068 | [4] 0.306 | [10] 0.002 | [5] -0.189

MGRN1 isoform 2 (UniProt O60291)
Sequence of UniProt O60291 (O60291 whole entry, looked up): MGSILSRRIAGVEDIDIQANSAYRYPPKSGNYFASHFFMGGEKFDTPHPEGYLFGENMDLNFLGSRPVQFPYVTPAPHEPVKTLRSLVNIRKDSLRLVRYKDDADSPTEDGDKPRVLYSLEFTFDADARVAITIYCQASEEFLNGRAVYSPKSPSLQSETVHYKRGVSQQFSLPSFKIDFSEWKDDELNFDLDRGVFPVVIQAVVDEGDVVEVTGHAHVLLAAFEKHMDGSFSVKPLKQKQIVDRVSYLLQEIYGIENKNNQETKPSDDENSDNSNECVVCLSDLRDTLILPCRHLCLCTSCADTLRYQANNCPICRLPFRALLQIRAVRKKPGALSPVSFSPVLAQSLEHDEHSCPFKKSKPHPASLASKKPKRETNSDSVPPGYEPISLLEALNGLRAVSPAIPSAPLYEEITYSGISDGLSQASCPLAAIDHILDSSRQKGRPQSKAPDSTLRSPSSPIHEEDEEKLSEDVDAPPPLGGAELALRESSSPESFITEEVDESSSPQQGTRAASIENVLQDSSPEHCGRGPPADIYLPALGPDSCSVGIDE
inactive: [11] -0.115 | [12] 0.071 | [13] -0.072 | [6] 0.014 | [14] -0.07 | [15] 0.036 | [9] 0.197 | [16] -0.054

MAPRE3 isoform 2 (UniProt Q9UPY8)
Sequence of UniProt Q9UPY8 (Q9UPY8 whole entry, looked up): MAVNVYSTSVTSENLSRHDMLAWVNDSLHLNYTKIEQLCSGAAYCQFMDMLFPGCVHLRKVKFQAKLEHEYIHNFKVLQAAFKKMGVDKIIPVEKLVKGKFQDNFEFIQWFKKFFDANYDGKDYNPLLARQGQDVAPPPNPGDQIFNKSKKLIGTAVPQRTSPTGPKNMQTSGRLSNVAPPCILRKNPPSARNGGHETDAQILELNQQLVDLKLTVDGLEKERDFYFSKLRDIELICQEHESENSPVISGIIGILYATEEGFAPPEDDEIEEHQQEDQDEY
inactive: [11] 0.165 | [17] 0.04 | [15] -0.075 | [9] 0.13
